The values below come from PubChem BioAssay (NCATS).

“And” between values parts separate entries of the source, which are not always exact repeats. Equal values may be shown once. Unmarked numbers belong to inactive results. For part of these data: Potency and affinity values are given separately. The source made the active and inactive calls.

For assay [1] the following is noted: Ebola virus entry assay, green fluorescence channel.
For assay [2] the following is noted: Ebola virus entry assay, blue channel fluorescence.
The conditions of assay [3]: Ebola virus entry assay, ratio channel.
The conditions of assay [4]: Ebola virus entry assay, green channel fluorescence.
For assay [5] the following is noted: Ebola virus entry assay, reporter ratio channel; AC50: Channel type: primary unless noted; outcome: Channel type: primary unless noted.
The conditions of assay [6]: Ebola virus entry assay, blue channel (ratio component).
The conditions of assay [7]: Ebola virus entry assay, green fluorescence channel. This is another data set of the same source.
For assay [8] the following is noted: Ebola virus entry assay, ratio channel readout.
For assay [9] the following is noted: Ebola virus entry assay, blue channel fluorescence. This is another data set of the same source.
Wherever efficacy is given: 0% is about no effect.

The term AC50 denotes the midpoint of the concentration-response curve, whichever way the signal moves. As for `Cc1ccc(S(=O)(=O)N[C@@H](CCCCN)C(=O)CCl)cc1`, the efficacy in [1] is 32.6%. Moreover, the half-maximal activity concentration (AC50) in [2] was 14.1 µM (active); in assay [5], 28.2 µM (active). The result in [3] and in assay [4] was inactive.

With `CCN1/C(=C/C=C/c2sc3ccccc3[n+]2CC)Sc2ccccc21`, the efficacy in [1] was 26.7%. Further, the outcome in assay [2], in [3], in assay [4] and in [5] was inactive.

With `CC[C@@H](CO)NC(=O)[C@@H]1C=C2c3cccc4[nH]cc(c34)C[C@H]2N(C)C1`, in [1], the efficacy was -16.2%. The AC50 is 7.94 µM (active) in assay [2], 10 µM (active) in [3] and 10 µM (active) in assay [5]. Moreover, the molecule was classed as inactive in assay [4].

As for `Cc1cccc(C)c1NC1=NCCCS1`, in [1], the efficacy is -17.5%. Moreover, the molecule was classed as inactive in assay [2], in assay [3], in assay [4], in assay [5] and in assay [6].

Consider `Clc1ccc(CCC(Cn2ccnc2)Sc2c(Cl)cccc2Cl)cc1` (centres undefined), for which the efficacy in assay [1] is -22%. The AC50 was 25.1 µM (active) in [2], 22.4 µM (active) in assay [3] and 22.4 µM (active) in [5]. Further, the molecule was called inactive in assay [4].

As for `CCOC(=O)[C@H](CCc1ccccc1)N[C@@H](C)C(=O)N1Cc2ccccc2C[C@H]1C(=O)O`, in assay [1], the efficacy is 30.9%. In addition, the molecule was called inactive in [7], in assay [8], in [3], in assay [4], in [9] and in assay [5]. In assay [6], the result was inactive.

As for `CCN(CC)C(=O)N[C@@H]1C=C2c3cccc4[nH]cc(c34)C[C@@H]2N(C)C1`, the efficacy in assay [1] was 16%. Further, the molecule was called inactive in [2], in assay [3], in assay [4] and in assay [6]. In addition, in assay [5], the AC50 is 31.6 µM (active).

Turning to `CC(C)OC(=O)C(C)(C)Oc1ccc(C(=O)c2ccc(Cl)cc2)cc1`, the efficacy in assay [1] is 75.8%. The outcome in [7], in [8], in assay [2], in assay [3], in [5] and in assay [6] was inactive.

For the molecule `Cc1ccc2c(n1)Oc1ccc(C(C)C(=O)OCC(=O)N(C)C)cc1C2` (centres undefined), the efficacy in [1] was -14% and -11.2%. The result in assay [2], in assay [3], in assay [4] and in assay [5] was inactive.

Consider `N=c1nc(N2CCCCC2)cc(N)n1O`, for which the efficacy in assay [1] is -16.3%. The outcome in assay [7], in [8], in assay [4], in assay [9], in assay [5] and in [6] was inactive.

`O=c1[nH]cnc2c1ncn2[C@H]1CC[C@@H](CO)O1`: the efficacy in assay [1] is -19.1%. For the same molecule, the call in [7], in assay [4], in [9], in assay [5] and in assay [6] was inactive.

Regarding `Cn1cc(C2=C(c3cn(C4CCN(Cc5ccccn5)CC4)c4ccccc34)C(=O)NC2=O)c2ccccc21`, the efficacy in [1] is 36.4%. For the same molecule, the result in [2], in assay [3], in [4] and in assay [5] was inactive.

On to `CN[C@H]1CC[C@@H](c2ccc(Cl)c(Cl)c2)c2ccccc21`, for which the efficacy in [1] is -213%. For the same molecule, the outcome in assay [7] was inactive. Moreover, the AC50 in assay [2] was 2 µM (active); in assay [3], 1.58 µM (active); in [5], 1.58 µM (active).

Turning to `c1ccc(C2CC2)c(OCC2=NCCN2)c1`, the efficacy in [1] was 46.8%. Also, the AC50 in assay [2] and in assay [5] was 39.8 µM (active) each time. Besides, the outcome in assay [3] and in [4] was inactive.

Take `CCCCc1oc2ccccc2c1C(=O)c1cc(I)c(OCCN(CC)CC)c(I)c1`: in assay [1], the efficacy is 105%. Moreover, the call in [7] was inactive. Moreover, the AC50 was 3.55 µM (active) in [2], 2.82 µM (active) in assay [3] and 2.82 µM (active) in assay [5].

Consider `Cc1nc(N)nc(N)c1-c1ccc(Cl)c(Cl)c1`, for which the efficacy in assay [1] was -23%. The AC50 in assay [2] was 12.6 µM (active); in assay [3], 28.2 µM (active); in assay [5], 28.2 µM (active). The call in assay [4] was inactive.

`C[C@]12CCC(=O)C(O)=C1CC[C@@H]1[C@@H]2CC[C@]2(C)C(=O)CC[C@@H]12`: the efficacy in assay [1] was -14%. In addition, the result in assay [2], in assay [3], in assay [4], in [5] and in [6] was inactive.

For the molecule `Oc1ccccc1-c1ccccc1`, the efficacy in [1] is 11.7%. In addition, the molecule was called inactive in [2], in assay [3], in assay [4] and in [5].

With `Oc1cccc2cccnc12`, in assay [1], the efficacy is -17.8%. Besides, the molecule was called inactive in [2], in assay [3], in assay [4] and in assay [5].

With `CC(C)NCC(O)c1ccccc1Cl` (centres undefined), the efficacy in assay [1] was 16.7%. The result in assay [2], in [3], in [4], in [5] and in assay [6] was inactive.

As to `C[C@@H]1O[C@@H](O[C@H]2C[C@@H](O)[C@]3(CO)[C@H]4[C@H](O)C[C@]5(C)[C@@H](C6=CC(=O)OC6)CC[C@]5(O)[C@@H]4CC[C@]3(O)C2)[C@H](O)[C@H](O)[C@H]1O`, the efficacy in [1] is -93.6%. Besides, the AC50 is 8.91 µM (active) in [2], 0.708 µM (active) in [3] and 0.708 µM (active) in assay [5]. In addition, the molecule was classed as inactive in [4].

On to `O=C(O)c1ccc2[nH]cc(CCCCN3CC=C(c4ccccc4)CC3)c2c1`, for which the efficacy in assay [1] was 28%. In addition, the result in assay [2], in [3], in assay [4], in assay [5] and in assay [6] was inactive.

Consider `Cn1ccc2cc3c(cc21)CCN3C(=O)Nc1cccnc1`, for which the efficacy in assay [1] is -35.6%. The outcome in [2], in assay [3], in assay [4], in assay [5] and in assay [6] was inactive.

For `NN=C(N)N`, the efficacy in assay [1] is -37.7%. Besides, the outcome in [2], in assay [3], in assay [4], in [5] and in [6] was inactive.

Regarding `CC(C)=CC1C(C(=O)OCc2cccc(Oc3ccccc3)c2)C1(C)C` (centres undefined), in assay [1], the efficacy was -13.4%. Moreover, the molecule was classed as inactive in assay [2], in assay [3], in assay [4], in assay [5] and in assay [6].

On to `CC(=O)Nc1cc([As](=O)(O)O)ccc1O`, for which, in assay [1], the efficacy is 15.5%. Further, the result in [2], in assay [3], in assay [4], in [5] and in assay [6] was inactive.

For `CCOP(=S)(OCC)Oc1cc(C)nc(C(C)C)n1`, in assay [1], the efficacy is 13.4%. For the same molecule, the result in [2], in [3], in [4], in assay [5] and in assay [6] was inactive.

On to `CC(=O)[C@H]1CC[C@H]2[C@@H]3CC[C@H]4C[C@H](O)CC[C@]4(C)[C@H]3C(=O)C[C@]12C`, for which the efficacy in [1] was -24.6%. The call in assay [2], in assay [3], in assay [4], in assay [5] and in assay [6] was inactive.
